Data from PubChem BioAssay (NCI).
This is part of a sample that, as a whole, favours compounds with a hit. Of some 83,000 tested, about 20% had one in any assay.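 The endpoint reported here, percent growth, reads 100 for growth as untreated, 0 for no net growth and -100 for all cells dead.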 Unmarked numbers belong to inactive results. The source made the active and inactive calls. The calls were made as follows: active = growth percent below 10; inactive = the rest.

Assays:
Assay in all cases: NCI-60 one-dose screen, 48 h (100 = growth as untreated, 0 = no growth, -100 = all killed)
Details in all cases: 10 µM unless noted
HCT-15 colon = test system: HCT-15 colon
HT29 colon = test system: HT29 colon
SNB-75 CNS = test system: SNB-75 CNS
SNB-19 CNS = test system: SNB-19 CNS
U251 CNS = test system: U251 CNS
PC-3 prostate = test system: PC-3 prostate
SK-MEL-5 melanoma = test system: SK-MEL-5 melanoma
UACC-62 melanoma = test system: UACC-62 melanoma
LOX IMVI melanoma = test system: LOX IMVI melanoma
SK-MEL-28 melanoma = test system: SK-MEL-28 melanoma
SK-MEL-2 melanoma = test system: SK-MEL-2 melanoma
EKVX NSCLC = test system: EKVX NSCLC
SN12C renal = test system: SN12C renal
UO-31 renal = test system: UO-31 renal
TK-10 renal = test system: TK-10 renal
ACHN renal = test system: ACHN renal
CAKI-1 renal = test system: CAKI-1 renal
A498 renal = test system: A498 renal
CCRF-CEM leukemia = test system: CCRF-CEM leukemia
MOLT-4 leukemia = test system: MOLT-4 leukemia

SMILES | growth (HCT-15 colon) | growth (HT29 colon) | growth (SNB-75 CNS) | growth (SNB-19 CNS) | growth (U251 CNS) | growth (PC-3 prostate) | growth (SK-MEL-5 melanoma) | growth (UACC-62 melanoma) | growth (LOX IMVI melanoma) | growth (SK-MEL-28 melanoma) | growth (SK-MEL-2 melanoma) | growth (EKVX NSCLC) | growth (SN12C renal) | growth (UO-31 renal) | growth (TK-10 renal) | growth (ACHN renal) | growth (CAKI-1 renal) | growth (A498 renal) | growth (CCRF-CEM leukemia) | growth (MOLT-4 leukemia)
O=C1O[C@@H](c2ccccc2Cl)[C@@H]2c3cc4c(cc3CCN12)OCO4 | 101% | 86.4% | 91.7% | 99.4% | 86% | 87.7% | 96.6% | 78.7% | 99.5% | 118% | 91.7% | 101% | 103% | 74.6% | 89.1% | 105% | 105% | 82.8% | 105% | 90.5%
Clc1ccc2nn3c4ccccc4c(OCCN4CCOCC4)nc3c2c1 | 89.8% | 95.5% | 76.8% | 81.1% | 84.5% | 92.8% | 83.7% | 67.6% | 84.2% | 110% | 112% | 84.3% | 87.9% | 49.2% | 84.8% | 70.7% | 50.4% | 3.87% (active) | 96.2% | 95.3%
Nc1ncnc2c1N=C(c1ccc(Cl)cc1)CC(c1cccc(Nc3ccnc4cc(Cl)ccc34)c1)N2 (stereo not given) | 21.1% | 36.3% | 60.4% | 79.6% | 50% | 55.4% | 61.9% | 81.2% | 45.5% | 86.8% | 76.6% | 59.4% | 67.1% | 47.2% | 117% | 84.2% | 65.7% | 51.1% | 4% (active) | 12.3%
C[C@H](c1nc2ccc(C#N)cc2[nH]1)[C@H]1CC[C@H]2[C@@H]3CCC4=CC(=O)CC[C@]4(C)[C@H]3CC[C@]12C | 44.7% | 32.9% | 75.7% | 71.6% | 65.3% | 28.5% | 50.4% | 56.6% | 71.7% | 89.4% | 84.9% | 58.4% | 69.5% | 51.8% | 95.2% | 80.4% | 50.8% | 14.5% | 46.5% | 49.2%
COc1ccc(/C=C2\c3cc(OC)c(OC)c(OC)c3CC[C@@H]2O)cc1F | 20.7% | 11.9% | 14.5% | 42.4% | 20.1% | 23.1% | 23.8% | 34.2% | 37.3% | 70.1% | 41.6% | 44.1% | 53.2% | 47.7% | 57.9% | 43% | 48.4% | 8.33% (active) | 12.8% | 21.5%
CS(=O)(=O)c1ccc(-c2nc3ccccc3n2CC(=O)N/N=C/c2ccccc2)cc1 | 100% | 88.5% | 96.5% | 107% | 109% | 96.9% | 100% | 94.4% | 107% | 103% | 99.7% | 92.9% | 108% | 76.3% | 103% | 101% | 89.4% | 111% | 104% | 117%
Clc1cccc(C2Cc3cnccc3-c3[nH]c4ccncc4c32)c1 (stereo not given) | 25.2% | 40.9% | 73.6% | 53.9% | 36.9% | 21.1% | -60.2% (active) | 36.5% | 39.7% | 62.7% | 61% | 42.9% | 56.4% | 39.1% | 53.3% | 42.1% | 50.8% | 39% | 49.7% | 9.28% (active)
ClC(Cl)c1nc(-c2ccccc2)n2nc(-c3ccccc3)cc2n1 | -16% (active) | 1.24% (active) | -37.5% (active) | 6.64% (active) | -14.9% (active) | 17.2% | 84.4% | 68.4% | 72.1% | 25.5% | 72.1% | -22.1% (active) | 58.7% | 3.46% (active) | 0.776% (active) | -57% (active) | -34.7% (active) | -26.5% (active) | 63.3% | 30.8%
COc1ccc(OC)c(Nc2nnc(-c3cc(OC)c(OC)c(OC)c3)o2)c1 | 99% | 86.8% | 101% | 96.7% | 105% | 98.6% | 93.9% | 87.8% | 97.9% | 102% | 99.7% | 99.8% | 89.5% | 89.6% | 103% | 105% | 100% | 89.9% | 121% | 84.1%
COc1cc(C=Nc2oc(-c3ccccc3)c(-c3ccccc3)c2C#N)cc(CN2CCCC2)c1O | 103% | 107% | 66.8% | 94.6% | 93.2% | 86.8% | 104% | 86.5% | 96.5% | 112% | 105% | 91.8% | 91.8% | 68% | 123% | 85.1% | 77.3% | 64.4% | 102% | 104%
O=C(c1ccc(Br)cc1)C(Br)C(c1ccc(Cl)cc1)C(c1ccccc1)[N+](=O)[O-] (stereo not given) | 84.8% | 87.3% | 89.4% | 93.9% | 96.9% | 76.5% | 86.6% | 71.8% | 102% | 97.7% | 110% | 79.9% | 101% | 79% | 103% | 102% | 88.7% | 87.5% | 90.3% | 89.7%
Nc1[nH]nc2nc(-c3ccccc3)n3c4ccccc4nc3c12 | 101% | 104% | 87.7% | 106% | 102% | 95.2% | 92.8% | 88.7% | 99.7% | 117% | 98.8% | 78% | 104% | 83.2% | 110% | 89% | 83.1% | 89.2% | 102% | 97.9%
Cc1ccc(-c2nc(SCC(=O)N3CCN(c4cc5c(cc4F)c(=O)c(C(=O)O)cn5C4CC4)CC3)nc(Cl)c2C#N)cc1 | 99.8% | 103% | 103% | 94.7% | 106% | 99.5% | 101% | 94.7% | 97.2% | 106% | 97.8% | 96.1% | 96.3% | 82.1% | 104% | 106% | 94.7% | 103% | 106% | 105%
Cc1ccc(S(=O)(=O)OCC#CCOS(=O)(=O)c2ccc(C)cc2)cc1 | 72.3% | 50.3% | 5% (active) | 70.1% | 22.6% | 70.4% | 59.4% | 42.4% | -35.8% (active) | 74.9% | 66.4% | 60.9% | 64.1% | -87.1% (active) | 101% | 49.5% | -82.9% (active) | 85.9% | 7.43% (active) | 46.3%
